PubChem BioAssay (NCI)
Compounds without any hit were thinned out: in the full panel of roughly 83,000, 20% have a hit.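 Plates (96-well) were seeded with cells, treated with compound at one concentration, and incubated for 48 hours before percent growth was determined.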 Values without a mark were called inactive. The source made the active and inactive calls. Rule for the calls: active = growth percent below 10; inactive = the rest.

What was measured:
Assay in all cases: NCI-60 one-dose screen, 48 h (100 = growth as untreated, 0 = no growth, -100 = all killed)
Conditions in all cases: 10 µM unless noted
SR leukemia = test system: SR leukemia
RPMI-8226 leukemia = test system: RPMI-8226 leukemia
OVCAR-8 ovarian = test system: OVCAR-8 ovarian
OVCAR-5 ovarian = test system: OVCAR-5 ovarian
OVCAR-4 ovarian = test system: OVCAR-4 ovarian
SK-OV-3 ovarian = test system: SK-OV-3 ovarian
IGROV1 ovarian = test system: IGROV1 ovarian
OVCAR-3 ovarian = test system: OVCAR-3 ovarian
HS 578T breast = test system: HS 578T breast
NCI/ADR-RES ovarian = test system: NCI/ADR-RES ovarian
T-47D breast = test system: T-47D breast
BT-549 breast = test system: BT-549 breast
MDA-MB-435 melanoma = test system: MDA-MB-435 melanoma
SW-620 colon = test system: SW-620 colon
MCF7 breast = test system: MCF7 breast
HCT-116 colon = test system: HCT-116 colon
HCC-2998 colon = test system: HCC-2998 colon
KM12 colon = test system: KM12 colon

Compound	growth (SR leukemia)	growth (RPMI-8226 leukemia)	growth (OVCAR-8 ovarian)	growth (OVCAR-5 ovarian)	growth (OVCAR-4 ovarian)	growth (SK-OV-3 ovarian)	growth (IGROV1 ovarian)	growth (OVCAR-3 ovarian)	growth (HS 578T breast)	growth (NCI/ADR-RES ovarian)	growth (T-47D breast)	growth (BT-549 breast)	growth (MDA-MB-435 melanoma)	growth (SW-620 colon)	growth (MCF7 breast)	growth (HCT-116 colon)	growth (HCC-2998 colon)	growth (KM12 colon)
CCOC(=O)C1=C(c2ccccc2)N=C2SC=C(c3ccc(Cl)cc3)N2C1c1ccc(Br)cc1 (stereo unspecified)	74.2%	61.8%	80.3%	94.9%	50.5%	82.5%	74.5%	67.4%	77.9%	83%	52.2%	84.3%	94.3%	78.9%	75.2%	64.9%	90.5%	78.1%
O=C(c1nn(-c2ccccc2)c2c1CC(NCc1ccc(F)cc1)CC2)N1CCCCC1 (stereo unspecified)	94.6%	110%	97%	103%	99.2%	103%	97.7%	104%	107%	93.9%	93.6%	84.6%	98.9%	110%	88.1%	90.5%	104%	102%
N#CSc1c[nH]c2cccc(/C=C/C(=O)/C=C(/C=C/c3cccc4[nH]cc(SC#N)c34)OB(F)F)c12	6.43% (active)	-6.08% (active)	-26.1% (active)	-10.8% (active)	7.06% (active)	78.7%	3.87% (active)	2.33% (active)	26.3%	25.7%	9.55% (active)	-25.3% (active)	-74.7% (active)	-35% (active)	-22.6% (active)	-88.5% (active)	-32.7% (active)	11.7%
Nc1c(C(=O)Nc2ccccc2C(F)(F)F)sc2nc3c(cc12)CCC3	86.6%	110%	100%	103%	101%	87.7%	105%	113%	95.1%	101%	67.4%	115%	92.8%	96%	95.8%	107%	94.6%	113%
O=C(Nc1nc(-c2ccc(Cl)cc2)nc2c1sc(=S)n2-c1ccccc1)C(F)(F)F	19.9%	51.2%	27.1%	62.6%	-53.5% (active)	25.2%	32.9%	16.8%	11.5%	32%	-14.8% (active)	28.3%	50.6%	34.3%	57.1%	3.7% (active)	68.4%	32.8%
CN(C)S(=O)(=O)c1cccc(C(=O)Nc2nc(-c3ccc(F)c(F)c3)cs2)c1	41%	63.2%	48.9%	86.1%	37.2%	108%	41.6%	70.8%	107%	22.5%	19.7%	52.5%	83.3%	93.9%	48.4%	57.6%	88.1%	97.4%
C1CCC([PH+](C2CCCCC2)C2CCCCC2[PH+](C2CCCCC2)C2CCCCC2)CC1.[Au].[CH-]1CCCCC1C1CCCC[N-]1 (stereo unspecified)	-3.06% (active)	-15.6% (active)	-6.1% (active)	-69.3% (active)	-5.17% (active)	-65.8% (active)	-38.6% (active)	-92.2% (active)	-5.47% (active)	9.87% (active)	-45.3% (active)	-40.4% (active)	-63.1% (active)	-76.4% (active)	-30.5% (active)	-40.5% (active)	-90.1% (active)	-85.2% (active)
NS(=O)(=O)c1ccccc1NC(=O)Nc1nc2ccccc2s1	94.4%	102%	100%	101%	93.3%	97.3%	89.1%	108%	100%	99.7%	87.3%	98.2%	103%	101%	82.4%	98.8%	95.8%	104%
CCCCC1=C(P(=O)(O)O)N[C@H](C(=O)O)CS1	96.4%	99.7%	95.5%	94.4%	91.3%	80.7%	94.3%	106%	109%	108%	96.7%	102%	101%	96.9%	89.3%	96.5%	89.2%	110%
O=C(CN1CCOCC1)Nc1nc(-c2cc3ccccc3oc2=O)cs1	102%	104%	99.4%	95.5%	102%	116%	87.9%	105%	92.8%	103%	111%	98.5%	104%	101%	79.2%	99%	103%	100%
CCSc1oc(-c2ccccc2)nc1[P+](c1ccccc1)(c1ccccc1)c1ccccc1	1.17% (active)	-18.9% (active)	7.86% (active)	27.6%	13.1%	-16.1% (active)	5.02% (active)	3.17% (active)	18.4%	67.4%	1.87% (active)	-10.9% (active)	3.45% (active)	10.8%	4.96% (active)	2.27% (active)	14.5%	-16.2% (active)
COc1cc(OC)c(NC(=O)c2cc3ccccc3cc2O)cc1Cl	82.6%	7.51% (active)	41.5%	89%	41.4%	71.6%	1.6% (active)	2.27% (active)	31.1%	14.1%	78.7%	-25.9% (active)	22.7%	21.9%	76.1%	18.1%	61.9%	18.5%
Cc1nc2sc(C(=O)Nc3cccc4ccccc34)c(N)c2cc1C(O)c1ccccc1 (stereo unspecified)	-1.98% (active)	0.145% (active)	5.13% (active)	37.4%	60%	8.83% (active)	14.4%	-5.29% (active)	8.1% (active)	2.93% (active)	45.4%	40.2%	0.328% (active)	20.2%	12.4%	8.89% (active)	5.55% (active)	7.64% (active)
COc1cc(-c2nccc3[nH]c(-c4ccc5cc[nH]c5c4)nc23)cc(OC)c1OC	-4.95% (active)	-43% (active)	12.4%	41.5%	39.3%	1.3% (active)	29.5%	2.2% (active)	31.1%	12.7%	30.5%	18.4%	5.17% (active)	-15.6% (active)	2.12% (active)	4.37% (active)	-19.2% (active)	3.62% (active)
CNC(=O)c1[nH]cc(-c2ccc(OC)cc2)c1-c1cc(OC)c2c(c1OC)OCO2	102%	108%	98.7%	95.8%	96.4%	99.9%	87.4%	100%	115%	95.8%	92.3%	97.4%	99.6%	103%	97.5%	95.6%	101%	104%
CC1CN(S(=O)(=O)c2oc(-c3ccc(Cl)cc3)nc2C#N)CC(C)O1 (stereo unspecified)	-12.9% (active)	24.2%	54.6%	100%	92.4%	99.9%	80.5%	34.4%	98.7%	101%	27%	89%	86.4%	-66.1% (active)	55.2%	-53.4% (active)	105%	100%
Cc1ccc(/C=C2\COc3ccc(O)cc3C2=O)cc1	12.7%	-1.31% (active)	91.7%	102%	93.3%	126%	95.1%	101%	97.5%	101%	88.9%	79.1%	75.8%	47.9%	12.8%	59.5%	112%	46.6%
